# Reference: PubChem BioAssay
# The source made the active and inactive calls.
# What was measured:
# [1] = tested on: Plasmodium falciparum Sir2 (PF13_0152, Sir2A); experiment: Plasmodium falciparum Sir2A binding compounds – biochemical, small-molecule microarray, 635 nm fluorescence, primary screen (AID 1098); details: fluorescence 635 nm, higher = more signal;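 also: score merges spot fluorescence intensity with its signal-to-noise ratio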
# [2] = probe aDKK1 binding to arrayed compounds – biochemical, biotinylated probe, 635/667 nm fluorescence, primary screen (AID 1099); details: small-molecule microarray, higher = more signal;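 also: score merges 667nm spot fluorescence with signal to noise across triplicate slides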
# [3] = probe aCHRDL2 binding to arrayed compounds – biochemical, biotinylated probe, 635/667 nm fluorescence, primary screen (AID 1100); details: small-molecule microarray, higher = more signal
# [4] = change in splice reporter luminescence, either direction, cell-based, HEK293, spliceosome inhibition project, primary screen (AID 1101); details: HEK293 splicing luciferase reporter, 24 h, higher = more signal, called active from +8 up or from −8 down;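 also: HEK293 cells carrying a splicing-competent luciferase reporter gene; test concentration not given here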
# [5] = biological target: Fibroblast growth factor 10 (Homo sapiens) (UniProt O15520); experiment: compounds binding fibroblast growth factor 10 – biochemical, small-molecule microarray, 635 nm fluorescence, primary screen (AID 1102); details: FGF10 binding, fluorescence 635 nm, higher = more signal
# [6] = tested on: glycogen synthase kinase-3 (GSK3A per assay name; protocol says GSK3B); experiment: compounds binding glycogen synthase kinase-3 – biochemical, small-molecule microarray, 635 nm fluorescence, GSK3A, primary screen (AID 1103); details: fluorescence 635 nm, higher = more signal; also: the record names both GSK3A and GSK3B
# [7] = biological target: Epidermal growth factor receptor (Homo sapiens) (UniProt P00533); experiment: compounds binding epidermal growth factor receptor – biochemical, small-molecule microarray, 635 nm fluorescence, primary screen (AID 1104); details: EGFR binding, higher = more signal;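 also: score merges 667 nm emission intensity with spot signal to noise over triplicate slides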
# [8] = biological target: Follistatin-related protein 3 (Homo sapiens) (UniProt O95633); experiment: compounds binding follistatin-related protein 3 – biochemical, small-molecule microarray, 635 nm fluorescence, primary screen (AID 1105); details: FSTL3 binding, higher = more signal;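 also: score merges emission near 667 nm and signal to noise per printed spot across three slides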
# [9] = biological target: Dickkopf-related protein 1 (Homo sapiens) (UniProt O94907); experiment: small molecules binding DKK1 protein – biochemical, small-molecule microarray, 635 nm fluorescence scan, primary screen (AID 1106); details: higher = more signal;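 also: score merges emission near 667 nm with signal to noise over three replicate slides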
# [10] = tested on: Inhibin beta A chain (activin A); experiment: small molecules binding activin A – biochemical, small-molecule microarray, 635 nm fluorescence scan, primary screen (AID 1107); details: INHBA, higher = more signal;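 also: mouse activin A protein probed at 4.33 µg/mL on printed slides; score merges bound-protein fluorescence near 667 nm with spot signal-to-noise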
# [11] = tested on: Human papillomavirus type 1a protein E7 (residues 44-93); experiment: small molecules binding HPV E7 44-93 – biochemical, small-molecule microarray, residues 44-93, 635 nm fluorescence, primary screen (AID 1108); details: fluorescence 635 nm, higher = more signal;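 also: E7 fragment applied at 1 µg/mL in TBST for 1 h at 4 C; score combines spot fluorescence with its signal to noise ratio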
# [12] = hepatitis C replication reporter changes, two-sided – Huh7 cells, luciferase reporter, HCV replication inhibitor project, primary screen (AID 1109); details: Huh7 HCV replicon luciferase reporter, 48 h; higher = more signal;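 also: huh7 hepatoma cells harbouring a luciferase neomycin HCV replicon reporter; luciferase luminescence as measure of HCV replicon replication; test concentration not given here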
# [13] = biological target: Left-right determination factor 2 (Homo sapiens) (UniProt O00292); experiment: small molecules binding LEFTY2 protein – biochemical, small-molecule microarray, 635 nm fluorescence scan, primary screen (AID 1110); details: higher = more signal
# [14] = biological target: Calmodulin-1 (Homo sapiens) (UniProt P0DP23); experiment: small molecules binding calmodulin-1 with EGTA – biochemical, small-molecule microarray, Cy5-labelled CALM1, profiling panel (AID 1111); details: Cy5-CALM1 binding fluorescence, higher = more signal;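 also: labelled calmodulin applied in Tris saline Tween buffer holding calcium plus EGTA and DTT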
# [15] = biological target: Calmodulin-1 (Homo sapiens) (UniProt P0DP23); experiment: small molecules binding Ca-loaded calmodulin-1 – biochemical, small-molecule microarray, Cy5-labelled CALM1, plus calcium, artefact control for SMM control-protein annotation, profiling panel (AID 1112); details: Cy5-CALM1 binding fluorescence, higher = more signal;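 also: score merges spot fluorescence with signal to noise from triplicate slides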
# [16] = probe aWnt5a binding to arrayed compounds – biochemical, biotinylated probe, 635/667 nm fluorescence, primary screen (AID 1113); details: small-molecule microarray, higher = more signal;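 also: score merges 667 nm fluorescence intensity with signal-to-noise per printed feature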
# [17] = probe aShh binding to arrayed compounds – biochemical, biotinylated probe, 635/667 nm fluorescence, primary screen (AID 1114); details: small-molecule microarray, higher = more signal;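 also: probe is biotin-labelled aShh protein from a stem cell growth factor screen; measures binding of labelled protein to compounds printed on the slide; score merges feature fluorescence at 667 nm with signal-to-noise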
# [18] = probe aNog binding to arrayed compounds – biochemical, biotinylated probe, 635/667 nm fluorescence, primary screen (AID 1115); details: small-molecule microarray, higher = more signal;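 also: probe is biotinylated aNog protein used at 0.15 µg/mL for 1 h at 4 C; z-score combines 667 nm fluorescence of each spot with its signal to noise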
# [19] = biological target: Torsin-1A-interacting protein 1 (Homo sapiens) (UniProt Q5JTV8); experiment: compound microarray binding of lysate hLAP1 – cell lysate, small-molecule microarray, COS7 lysate, 635/667 nm fluorescence, primary screen (AID 1116); details: 635 nm fluorescence, higher = more signal
# [20] = biological target: Alpha-bungarotoxin (Bungarus multicinctus) (UniProt P60615); experiment: compounds binding labelled alpha-BTX control protein – biochemical, small-molecule microarray, Alexa647 label, 635/667 nm fluorescence, artefact control for SMM control protein annotation, profiling panel (AID 1117); details: alpha-BTX-A647 binding fluorescence, higher = more signal
# Chain of Alpha-bungarotoxin (Bungarus multicinctus) (P60615 whole entry, looked up): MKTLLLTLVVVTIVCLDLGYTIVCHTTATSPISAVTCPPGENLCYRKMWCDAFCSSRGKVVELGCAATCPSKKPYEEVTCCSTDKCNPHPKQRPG
# Chain of Epidermal growth factor receptor (Homo sapiens) (P00533 whole entry, looked up): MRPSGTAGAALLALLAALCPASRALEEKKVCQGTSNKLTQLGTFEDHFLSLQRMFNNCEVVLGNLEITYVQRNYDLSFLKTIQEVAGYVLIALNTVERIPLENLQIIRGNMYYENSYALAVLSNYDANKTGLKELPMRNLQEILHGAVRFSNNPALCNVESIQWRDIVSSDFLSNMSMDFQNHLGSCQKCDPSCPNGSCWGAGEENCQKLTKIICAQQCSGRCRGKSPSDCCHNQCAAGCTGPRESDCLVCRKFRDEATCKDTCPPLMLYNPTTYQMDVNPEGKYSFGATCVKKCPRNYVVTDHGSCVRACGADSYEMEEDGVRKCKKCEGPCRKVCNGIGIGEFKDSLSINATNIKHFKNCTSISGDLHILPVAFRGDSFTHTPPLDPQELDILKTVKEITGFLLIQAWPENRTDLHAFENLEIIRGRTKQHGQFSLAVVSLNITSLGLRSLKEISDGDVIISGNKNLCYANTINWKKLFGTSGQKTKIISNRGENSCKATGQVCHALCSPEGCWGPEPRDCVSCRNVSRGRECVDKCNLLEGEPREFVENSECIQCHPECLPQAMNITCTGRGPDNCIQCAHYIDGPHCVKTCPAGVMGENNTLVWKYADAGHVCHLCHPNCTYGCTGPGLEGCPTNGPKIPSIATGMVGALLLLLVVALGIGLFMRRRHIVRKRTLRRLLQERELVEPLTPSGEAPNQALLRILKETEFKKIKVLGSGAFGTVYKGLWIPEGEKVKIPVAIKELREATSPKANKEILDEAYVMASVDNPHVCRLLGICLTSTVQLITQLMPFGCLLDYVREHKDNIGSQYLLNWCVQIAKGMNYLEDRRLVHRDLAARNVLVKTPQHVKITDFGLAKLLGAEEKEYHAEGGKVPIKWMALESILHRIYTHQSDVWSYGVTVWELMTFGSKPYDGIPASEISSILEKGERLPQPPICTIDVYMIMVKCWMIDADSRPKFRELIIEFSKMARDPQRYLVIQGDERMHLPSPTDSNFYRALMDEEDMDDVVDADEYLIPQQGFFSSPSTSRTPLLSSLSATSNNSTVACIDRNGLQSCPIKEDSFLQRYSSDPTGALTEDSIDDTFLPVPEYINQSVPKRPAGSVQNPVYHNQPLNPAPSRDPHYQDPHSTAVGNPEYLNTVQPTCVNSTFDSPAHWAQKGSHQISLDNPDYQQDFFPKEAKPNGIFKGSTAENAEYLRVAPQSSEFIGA
# Chain of Dickkopf-related protein 1 (Homo sapiens) (O94907 whole entry, looked up): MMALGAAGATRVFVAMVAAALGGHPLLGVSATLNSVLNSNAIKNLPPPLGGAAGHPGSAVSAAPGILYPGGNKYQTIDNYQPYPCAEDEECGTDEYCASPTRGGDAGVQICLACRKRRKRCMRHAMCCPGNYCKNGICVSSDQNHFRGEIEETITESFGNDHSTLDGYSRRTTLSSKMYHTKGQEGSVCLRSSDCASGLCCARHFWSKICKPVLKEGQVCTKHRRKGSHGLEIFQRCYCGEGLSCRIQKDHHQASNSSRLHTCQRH
# Chain of Fibroblast growth factor 10 (Homo sapiens) (O15520 whole entry, looked up): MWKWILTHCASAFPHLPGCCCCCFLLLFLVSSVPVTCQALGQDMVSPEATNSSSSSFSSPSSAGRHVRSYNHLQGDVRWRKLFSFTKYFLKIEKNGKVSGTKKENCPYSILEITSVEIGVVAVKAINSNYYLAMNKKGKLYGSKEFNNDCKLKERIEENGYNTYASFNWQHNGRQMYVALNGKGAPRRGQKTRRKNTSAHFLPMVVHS
# Chain of Follistatin-related protein 3 (Homo sapiens) (O95633 whole entry, looked up): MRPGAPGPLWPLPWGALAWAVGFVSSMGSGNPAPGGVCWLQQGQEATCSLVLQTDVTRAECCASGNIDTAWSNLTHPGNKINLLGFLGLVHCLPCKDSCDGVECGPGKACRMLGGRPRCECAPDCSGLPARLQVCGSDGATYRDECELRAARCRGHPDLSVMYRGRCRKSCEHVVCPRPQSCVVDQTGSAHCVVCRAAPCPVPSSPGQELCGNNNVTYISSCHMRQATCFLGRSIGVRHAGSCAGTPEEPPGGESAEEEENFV
# Chain of Torsin-1A-interacting protein 1 (Homo sapiens) (Q5JTV8 whole entry, looked up): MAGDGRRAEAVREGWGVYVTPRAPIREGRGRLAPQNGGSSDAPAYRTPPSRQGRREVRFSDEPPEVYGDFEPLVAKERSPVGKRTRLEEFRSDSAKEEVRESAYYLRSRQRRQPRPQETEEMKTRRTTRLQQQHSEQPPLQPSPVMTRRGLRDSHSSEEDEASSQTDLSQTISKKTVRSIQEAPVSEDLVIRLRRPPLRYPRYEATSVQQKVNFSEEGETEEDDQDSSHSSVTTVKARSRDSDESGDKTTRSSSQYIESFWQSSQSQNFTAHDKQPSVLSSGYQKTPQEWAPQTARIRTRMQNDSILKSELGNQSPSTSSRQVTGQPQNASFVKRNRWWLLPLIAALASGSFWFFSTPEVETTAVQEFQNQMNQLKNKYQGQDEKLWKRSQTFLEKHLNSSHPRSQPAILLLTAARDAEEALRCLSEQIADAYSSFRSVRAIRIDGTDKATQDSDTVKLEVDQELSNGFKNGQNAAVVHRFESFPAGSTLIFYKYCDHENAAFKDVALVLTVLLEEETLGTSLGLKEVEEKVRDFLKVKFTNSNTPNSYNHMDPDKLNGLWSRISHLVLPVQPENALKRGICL
# Chain of Left-right determination factor 2 (Homo sapiens) (O00292 whole entry, looked up): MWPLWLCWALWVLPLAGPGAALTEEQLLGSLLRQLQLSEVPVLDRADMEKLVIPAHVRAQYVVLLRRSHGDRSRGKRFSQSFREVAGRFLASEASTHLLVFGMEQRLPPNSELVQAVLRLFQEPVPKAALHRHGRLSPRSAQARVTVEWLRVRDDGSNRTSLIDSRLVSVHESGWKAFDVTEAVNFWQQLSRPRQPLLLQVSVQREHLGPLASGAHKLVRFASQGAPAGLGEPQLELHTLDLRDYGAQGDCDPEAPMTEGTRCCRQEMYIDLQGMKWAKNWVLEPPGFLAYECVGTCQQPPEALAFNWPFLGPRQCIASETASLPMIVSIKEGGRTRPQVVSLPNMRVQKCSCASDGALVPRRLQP
Compound,composite z-score [1],composite z-score [2],composite z-score [3],z-score [4],composite z-score [5],composite z-score [6],composite z-score [7],composite z-score [8],composite z-score [9],composite z-score [10],composite z-score [11],z-score [12],composite z-score [13],composite z-score [14],composite z-score [15],composite z-score [16],composite z-score [17],composite z-score [18],composite z-score [19],composite z-score [20]
O=C1[C@@]23C=C(Br)[C@H](C[C@@H]2CCOC3)[C@@]12CO2,0.204,-0.327,-0.478,0.149 (inactive),0.254,0.329,0.442,0.473,0.485,0.684,0.364,-2.17,0.459,-0.206,-0.657,-0.0585,0.151,-0.303,1.53,0.331
COc1ccc([Si](C)(C)[C@@H]2[C@@H](CCO)O[C@]3(C(=O)N(Cc4ccc(N(C=O)c5ccccc5)cc4)c4ccccc43)[C@H]2C)cc1,0.724,0.116,0.605,-1.38 (inactive),0.224,-0.157,-0.049,0.218,-0.013,1.1,0.121,-4.67,0.0196,1.32,0.973,-0.0203,0.385,0.286,0.419,1.62
COCCOC(=O)N1C(=O)[C@@]2(c3cc(C#CCC(C(=O)OC)C(=O)OC)ccc31)[C@H](C(=O)N1CCN(c3ncccn3)CC1)[C@H]1C(=O)O[C@H](c3ccccc3)[C@H](c3ccccc3)N1[C@@H]2c1ccccc1OCCO,0.664,-0.0805,-0.408,0.476 (inactive),1.33,1.3,0.926,1.38,0.962,0.286,1.38,-1.94,1.16,0.875,-0.487,-0.0403,-0.17,-0.141,0.351,1.29
O=C(c1ccccc1)N1C(=O)[C@]2(COC(c3ccc(OCCCO)cc3)=N2)Cc2ccccc21,1.7,0.688,0.784,0.00817 (inactive),1.07,1.32,0.218,1.23,0.427,0.424,1.04,-1.14,0.448,1.8,0.106,-0.0303,-0.321,1.13,1.84,2.29
C=C[C@@H](COC(=O)OC(C)(C)C)N(Cc1ccc(OC)cc1)S(=O)(=O)c1ccc(Br)cc1,0.487,-0.189,0.166,0.255 (inactive),0.541,0.632,0.691,1,0.513,0.841,1.28,-0.987,0.537,-0.042,-0.439,-0.0977,0.0121,-0.326,0.173,0.268
CN1C=C(C(=O)OCCS(C)(=O)=O)C(C(=O)OCCS(C)(=O)=O)=CC(c2ccc(CO)cc2)=CC1C1CC1 (stereo not given),0.666,-0.0901,0.166,0.456 (inactive),0.16,-0.0888,0.353,-0.0857,0.0847,0.99,-0.0095,-0.595,0.328,0.405,-0.306,-0.105,-0.0681,0.366,1.83,0.274
CCCCC(CC)C(O)C1C=CC2C(=O)N(Cc3ccccc3)C(=O)C2N1n1cnnc1 (stereo not given),-0.503,0.197,0.552,-0.44 (inactive),-0.0566,-0.0058,-0.286,0.0568,-0.691,0.82,0.281,0.137,-0.729,-0.0327,-0.658,-0.124,-0.153,-0.127,-0.0742,0.308
CCC[C@@H]1C[C@@]1(CCC)[C@@H](NC(=O)c1ccccc1)c1cccc(Cl)c1,-0.12,2,0.958,0.444 (inactive),0.905,1.09,0.446,0.644,-0.202,1.08,1.37,-0.75,-0.278,1.97,1.43,1.09,1.35,0.311,1.04,1.74
CN(C)CCCCCCNC(=O)[C@@H]1C[C@@H]2C(=O)N[C@@H](Cc3ccccc3)C(=O)N2[C@@H]1c1ccc(O)cc1,1.51,0.026,-0.127,-0.926 (inactive),1.06,1.35,1.37,1.44,1.38,1.41,1.13,2.17,1.02,-0.565,-1.14,-0.0425,0.0668,0,1.32,2.47
COCCOC(=O)N1C(=O)[C@@]2(c3cc(C#Cc4ccc(OC)cc4)ccc31)[C@H](c1ccc(O)cc1)N1[C@H](c3ccccc3)[C@H](c3ccccc3)OC(=O)[C@H]1[C@@H]2C(=O)N1CCc2cc(OC)c(OC)cc2C1,0.888,0.267,-0.0098,-1.34 (inactive),0.636,1.2,0.386,0.914,0.75,-0.0186,1.32,-0.296,0.471,1.74,0.141,0.0017,-0.301,0.27,0.796,0.317
CC(C)N1C(=O)C[C@@](C(=O)NCC(F)(F)F)(c2ccc([N+](=O)[O-])cc2)[C@H]1c1ccc(CO)cc1,1.42,-0.186,0.52,-0.259 (inactive),-0.244,0.0211,-0.399,-0.241,-0.272,0.5,0.627,-0.672,-0.383,-0.273,-0.411,-0.178,-0.372,-0.368,-0.0079,0.259
